Laboratory results as given in the supplement of paper PMC8975748.
Structures can show the parent of a compound that is named as a salt. ± gives the standard deviation of the averaged measurements.

Columns and labels:
[1] = system: Saccharomyces cerevisiae BY4741 SeMeCo community; test: mean cell size (pixel area) (pixels); higher = larger cells; conditions: 10 µM; 24 h; SM minimal medium
In short: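 A fluorescent Saccharomyces cerevisiae BY4741 community carrying four plasmids was used, with each plasmid complementing one auxotrophy and bearing a fluorescent marker. An overnight preculture at OD600 = 1.0 was diluted to OD600 = 0.3, and 70 µl went into 384-well plates acoustically predosed with drug (final 10 µM) in SM medium for 24 h. After paraformaldehyde fixation, cells were imaged by automated confocal microscopy and analysed in Harmony, giving the mean cell pixel area per well. Each value is the average of 3 replicates. Same SeMeCo high-content imaging drug screen: Selleck FDA-approved drugs at 10 µM, 24 h in SM medium, 384-well plates, 3 replicates.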

[2] = system: Saccharomyces cerevisiae BY4741 SeMeCo community; test: z-score of prototroph abundance vs DMSO median; higher = larger share of this subpopulation than in DMSO controls; conditions: 10 µM; 24 h; SM minimal medium; subpopulation (auxotrophy): Prototroph
In short: (§1)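 A Saccharomyces cerevisiae BY4741 community carried four plasmids, each restoring one auxotrophy and encoding a distinct fluorescent protein. It was pre-grown overnight to OD600 1.0, diluted to 0.3, and 70 µl was added to 384-well plates acoustically predosed with library drugs (10 µM final), then grown 24 h in minimal SM medium. Cells were paraformaldehyde-fixed and imaged by automated confocal microscopy, with single-auxotroph fluorescent strains setting thresholds and autofluorescence correction. Each subpopulation's abundance was scored as a z-score against the vehicle-well median.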

[3] = system: Saccharomyces cerevisiae BY4741 SeMeCo community; test: z-score of subpopulation abundance vs DMSO median, subpopulation auxotrophic for M; higher = larger share of this subpopulation than in DMSO controls; conditions: 10 µM; 24 h; SM minimal medium; subpopulation (auxotrophy): M
In short: as §1

[4] = system: Saccharomyces cerevisiae BY4741 SeMeCo community; test: z-score of subpopulation abundance vs DMSO median, subpopulation auxotrophic for H; higher = larger share of this subpopulation than in DMSO controls; conditions: 10 µM; 24 h; SM minimal medium; subpopulation (auxotrophy): H
In short: as §1

[5] = system: Saccharomyces cerevisiae BY4741 SeMeCo community; test: z-score of subpopulation abundance vs DMSO median, subpopulation auxotrophic for LU; higher = larger share of this subpopulation than in DMSO controls; conditions: 10 µM; 24 h; SM minimal medium; subpopulation (auxotrophy): LU
In short: as §1

[6] = system: Saccharomyces cerevisiae BY4741 SeMeCo community; test: z-score of subpopulation abundance vs DMSO median, subpopulation auxotrophic for LM; higher = larger share of this subpopulation than in DMSO controls; conditions: 10 µM; 24 h; SM minimal medium; subpopulation (auxotrophy): LM
In short: as §1

[7] = system: Saccharomyces cerevisiae BY4741 SeMeCo community; test: z-score of subpopulation abundance vs DMSO median, subpopulation auxotrophic for HM; higher = larger share of this subpopulation than in DMSO controls; conditions: 10 µM; 24 h; SM minimal medium; subpopulation (auxotrophy): HM
In short: as §1

[8] = system: Saccharomyces cerevisiae BY4741 SeMeCo community; test: z-score of subpopulation abundance vs DMSO median, subpopulation auxotrophic for UM; higher = larger share of this subpopulation than in DMSO controls; conditions: 10 µM; 24 h; SM minimal medium; subpopulation (auxotrophy): UM
In short: as §1

[9] = system: Saccharomyces cerevisiae BY4741 SeMeCo community; test: z-score of subpopulation abundance vs DMSO median, subpopulation auxotrophic for HL; higher = larger share of this subpopulation than in DMSO controls; conditions: 10 µM; 24 h; SM minimal medium; subpopulation (auxotrophy): HL
In short: as §1

[10] = system: Saccharomyces cerevisiae BY4741 SeMeCo community; test: z-score of subpopulation abundance vs DMSO median, subpopulation auxotrophic for HLU; higher = larger share of this subpopulation than in DMSO controls; conditions: 10 µM; 24 h; SM minimal medium; subpopulation (auxotrophy): HLU
In short: as §1

[11] = system: Saccharomyces cerevisiae BY4741 SeMeCo community; test: z-score of subpopulation abundance vs DMSO median, subpopulation auxotrophic for HLM; higher = larger share of this subpopulation than in DMSO controls; conditions: 10 µM; 24 h; SM minimal medium; subpopulation (auxotrophy): HLM
In short: as §1

[12] = system: Saccharomyces cerevisiae BY4741 SeMeCo community; test: z-score of subpopulation abundance vs DMSO median, subpopulation auxotrophic for HUM; higher = larger share of this subpopulation than in DMSO controls; conditions: 10 µM; 24 h; SM minimal medium; subpopulation (auxotrophy): HUM
In short: as §1

[13] = system: Saccharomyces cerevisiae BY4741 SeMeCo community; test: z-score of subpopulation abundance vs DMSO median, subpopulation auxotrophic for LUM; higher = larger share of this subpopulation than in DMSO controls; conditions: 10 µM; 24 h; SM minimal medium; subpopulation (auxotrophy): LUM
In short: as §1

[14] = system: Saccharomyces cerevisiae BY4741 SeMeCo community; test: z-score of subpopulation abundance vs DMSO median, subpopulation auxotrophic for HLUM; higher = larger share of this subpopulation than in DMSO controls; conditions: 10 µM; 24 h; SM minimal medium; subpopulation (auxotrophy): HLUM
In short: as §1

[15] = system: Saccharomyces cerevisiae BY4741 SeMeCo community; test: z-score of subpopulation abundance vs DMSO median, subpopulation auxotrophic for HU; higher = larger share of this subpopulation than in DMSO controls; conditions: 10 µM; 24 h; SM minimal medium; subpopulation (auxotrophy): HU
In short: as §1

[16] = system: Saccharomyces cerevisiae BY4741 SeMeCo community; test: z-score of subpopulation abundance vs DMSO median, subpopulation auxotrophic for U; higher = larger share of this subpopulation than in DMSO controls; conditions: 10 µM; 24 h; SM minimal medium; subpopulation (auxotrophy): U
In short: as §1

[17] = system: Saccharomyces cerevisiae BY4741 SeMeCo community; test: z-score of subpopulation abundance vs DMSO median, subpopulation auxotrophic for L; higher = larger share of this subpopulation than in DMSO controls; conditions: 10 µM; 24 h; SM minimal medium; subpopulation (auxotrophy): L
In short: as §1

SMILES	mean cell size [1]	z-score of prototroph abundance [2]	z-score of subpopulation abundance [3]	z-score of subpopulation abundance [4]	z-score of subpopulation abundance [5]	z-score of subpopulation abundance [6]	z-score of subpopulation abundance [7]	z-score of subpopulation abundance [8]	z-score of subpopulation abundance [9]	z-score of subpopulation abundance [10]	z-score of subpopulation abundance [11]	z-score of subpopulation abundance [12]	z-score of subpopulation abundance [13]	z-score of subpopulation abundance [14]	z-score of subpopulation abundance [15]	z-score of subpopulation abundance [16]	z-score of subpopulation abundance [17]
Cc1c(Cl)cccc1Nc1ccccc1C(=O)O [Tolfenamic Acid]	12.7 ± 0.24	1.21	-0.25	-1.01	-1.24	-1.47	-1.11	-0.9	-0.69	-1.46	-0.79	-0.87	-1.95	-1.09			
NCC[C@H](O)C(=O)N[C@@H]1C[C@H](N)[C@@H](O[C@H]2O[C@H](CN)[C@@H](O)[C@H](O)[C@H]2O)[C@H](O)[C@H]1O[C@H]1O[C@H](CO)[C@@H](O)[C@H](N)[C@H]1O [Amikacin disulfate]	11.9 ± 0.14	0.25	-0.8	-0.3	0.07	-0.17	-1.21	0.57	-0.25	0.12	-0.68	-0.51		0.42	-0.01		
O=C(O[C@@H]1C[C@@H]2C[C@H]3C[C@H](C1)N2CC3=O)c1c[nH]c2ccccc12 [Dolasetron Mesylate]	12.18 ± 0.11	-0.86	0.81		1.19	0.31	1.09	1.07	0	0.01	0.35	0.41	0.21	-0.07		0.89	
CC[C@@H]1/C=C(\C)C[C@H](C)C[C@H](OC)[C@H]2O[C@@](O)(C(=O)C(=O)N3CCCC[C@H]3C(=O)O[C@H](/C(C)=C/[C@@H]3CC[C@H](Cl)[C@H](OC)C3)[C@H](C)[C@@H](O)CC1=O)[C@H](C)C[C@@H]2OC [Pimecrolimus]	11.6 ± 0.16	-1.82	1.75	1.91		4.26	1.95	-0.8	4.57	1.88	2.14	0.94	4.36	2.63	-0.6	-1.72	3.91
Cc1ccc(-c2ncc(Cl)cc2-c2ccc(S(C)(=O)=O)cc2)cn1 [Etoricoxib]	12.4 ± 0.17	-0.04	0.51	-0.35		0.07	-0.1	0.52	-0.03	0.34	-0.16	-0.71	-0.03	-0.24	-0.51	-0.32	0.57
CC[C@H]1OC(=O)[C@H](C)[C@@H](O[C@H]2C[C@@](C)(OC)[C@@H](O)[C@H](C)O2)[C@H](C)[C@@H](O[C@@H]2O[C@H](C)C[C@H](N(C)C)[C@H]2O)[C@](C)(O)C[C@@H](C)/C(=N\OCOCCOC)[C@H](C)[C@@H](O)[C@]1(C)O [Roxithromycin]	12.4 ± 0.26	-0.63	0.34	0.59		0.13	0.24	0.31	0.42	0	-0.45	1.28	0.55	-0.6	0.46	0.31	-0.94
O=C(c1ccc(OCCN2CCCCC2)cc1)c1c(-c2ccc(O)cc2)sc2cc(O)ccc12 [Raloxifene]	12.3 ± 0.38	0.7	-0.22	1.48	-2.15	0.49	0.02	-1.32	0.96	0.52	0.78		-0.37	0.09	-1.39		
